Screen size: about 5,500 compounds; about 2,000 (36%) were called active. Another 18% or so got no clear call; they are omitted. The list shows a part of the results. A number with no mark means an inactive call. Cut-off read from the data, not from the text of the source: active = normalized growth mostly below about 0.91 (no sharp cut-off); inconclusive = no clear call, values can overlap the other calls; inactive = mostly above about 0.92.
Assay: chemical genetic growth profiling, strain panel (AID 1159580);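 note: tested at 20 µM; growth read once vehicle control cultures reached saturation at 30 °C; 1 = growth at the plate median or of vehicle wells; lower values mean less growth of the strain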
Conditions: growth OD

Question: For `COC(=O)Nc1nc2ccc(Sc3ccccc3)cc2[nH]1`, which normalized growth (S. cerevisiae deletion strains, locus YJR075W, strain HOC1, hits give low values) is on record?
Answer: 0.982

Question: What about the normalized growth (S. cerevisiae deletion strains, locus YKL009W, strain mrt4, hits give low values) of the same compound?
Answer: 0.951

Question: And the normalized growth (S. cerevisiae deletion strains, locus YKL068W, hits give low values)?
Answer: 0.996

Question: What about the normalized growth (S. cerevisiae deletion strains, locus YKL085W, strain MDH1 (second series), hits give low values) of the same compound?
Answer: 0.959

Question: What about the normalized growth (S. cerevisiae deletion strains, locus YKL085W, strain MDH1, hits give low values) of the same compound?
Answer: 0.959

Question: What about the normalized growth (S. cerevisiae deletion strains, locus YKL160W, strain elf1, hits give low values) of the same compound?
Answer: 0.997

Question: And the normalized growth (S. cerevisiae deletion strains, locus YKL190W, strain CNB1, hits give low values)?
Answer: 0.996

Question: And the normalized growth (S. cerevisiae deletion strains, locus YKR001C, strain vps1, hits give low values)?
Answer: 0.978

Question: What about the normalized growth (S. cerevisiae deletion strains, locus YKR026C, strain gcn3, hits give low values) of the same compound?
Answer: 0.98

Question: And the normalized growth (S. cerevisiae deletion strains, locus YKR091W, strain srl3, hits give low values)?
Answer: 1.01

Question: And the normalized growth (S. cerevisiae deletion strains, locus YLL001W, strain dnm1, hits give low values)?
Answer: 1

Question: And the normalized growth (S. cerevisiae deletion strains, locus YLL026W, hits give low values)?
Answer: 0.992

Question: What about the normalized growth (S. cerevisiae deletion strains, locus YLL041C, strain sdh2, hits give low values) of the same compound?
Answer: 0.989

Question: What about the normalized growth (S. cerevisiae deletion strains, locus YLR027C, strain aat2, hits give low values) of the same compound?
Answer: 0.995

Question: What about the normalized growth (S. cerevisiae deletion strains, locus YLR039C, strain RIC1, hits give low values) of the same compound?
Answer: 0.95

Question: What about the normalized growth (S. cerevisiae deletion strains, locus YLR058C, strain SHM2, hits give low values) of the same compound?
Answer: 0.996

Question: And the normalized growth (S. cerevisiae deletion strains, locus YLR102C, strain apc9, hits give low values)?
Answer: 1

Question: And the normalized growth (S. cerevisiae deletion strains, locus YLR113W, strain HOG1, hits give low values)?
Answer: 0.957

Question: And the normalized growth (S. cerevisiae deletion strains, locus YLR221C, strain rsa3, hits give low values)?
Answer: 0.992

Question: And the normalized growth (S. cerevisiae deletion strains, locus YLR258W, strain gsy2, hits give low values)?
Answer: 0.99

Question: What about the normalized growth (S. cerevisiae deletion strains, locus YLR262C, strain YPT6 (second series), hits give low values) of the same compound?
Answer: 0.921

Question: And the normalized growth (S. cerevisiae deletion strains, locus YLR262C, strain YPT6, hits give low values)?
Answer: 0.965

Question: And the normalized growth (S. cerevisiae deletion strains, locus YLR268W, strain sec22, hits give low values)?
Answer: 1.01

Question: What about the normalized growth (S. cerevisiae deletion strains, locus YLR320W, strain mms22, hits give low values) of the same compound?
Answer: 0.998

Question: And the normalized growth (S. cerevisiae deletion strains, locus YLR330W, strain CHS5, hits give low values)?
Answer: 0.994

Question: And the normalized growth (S. cerevisiae deletion strains, locus YLR342W, strain FKS1 (second series), hits give low values)?
Answer: 0.93

Question: What about the normalized growth (S. cerevisiae deletion strains, locus YLR342W, strain FKS1, hits give low values) of the same compound?
Answer: 0.983

Question: And the normalized growth (S. cerevisiae deletion strains, locus YLR357W, strain rsc2, hits give low values)?
Answer: 0.951

Question: What about the normalized growth (S. cerevisiae deletion strains, locus YLR370C, strain arc18, hits give low values) of the same compound?
Answer: 1

Question: What about the normalized growth (S. cerevisiae deletion strains, locus YLR371W, strain rom2, hits give low values) of the same compound?
Answer: 1.01

Question: What about the normalized growth (S. cerevisiae deletion strains, locus YLR384C, strain iki3, hits give low values) of the same compound?
Answer: 0.996

Question: And the normalized growth (S. cerevisiae deletion strains, locus YLR418C, strain cdc73, hits give low values)?
Answer: 0.918

Question: And the normalized growth (S. cerevisiae deletion strains, locus YML016C, strain PPZ1, hits give low values)?
Answer: 0.989

Question: And the normalized growth (S. cerevisiae deletion strains, locus YML032C, strain rad52, hits give low values)?
Answer: 1

Question: And the normalized growth (S. cerevisiae deletion strains, locus YML120C, strain ndi1, hits give low values)?
Answer: 0.98

Question: What about the normalized growth (S. cerevisiae deletion strains, locus YML124C, strain tub3, hits give low values) of the same compound?
Answer: 0.181 (active)

Question: What about the normalized growth (S. cerevisiae deletion strains, locus YMR058W, strain fet3, hits give low values) of the same compound?
Answer: 0.994

Question: What about the normalized growth (S. cerevisiae deletion strains, locus YMR078C, strain ctf18, hits give low values) of the same compound?
Answer: 1.01

Question: What about the normalized growth (S. cerevisiae deletion strains, locus YMR125W, strain sto1, hits give low values) of the same compound?
Answer: 0.984

Question: And the normalized growth (S. cerevisiae deletion strains, locus YMR129W, hits give low values)?
Answer: 1

Question: What about the normalized growth (S. cerevisiae deletion strains, locus YMR205C, strain PFK2, hits give low values) of the same compound?
Answer: 0.988

Question: And the normalized growth (S. cerevisiae deletion strains, locus YMR223W, strain ubp8, hits give low values)?
Answer: 0.968

Question: And the normalized growth (S. cerevisiae deletion strains, locus YMR231W, strain pep5, hits give low values)?
Answer: 0.984

Question: What about the normalized growth (S. cerevisiae deletion strains, locus YMR263W, strain SAP30, hits give low values) of the same compound?
Answer: 0.973

Question: And the normalized growth (S. cerevisiae deletion strains, locus YMR307W, strain GAS1, hits give low values)?
Answer: 0.974

Question: And the normalized growth (S. cerevisiae deletion strains, locus YNL067W, strain RPL9B, hits give low values)?
Answer: 0.996

Question: And the normalized growth (S. cerevisiae deletion strains, locus YNL071W, strain lat1, hits give low values)?
Answer: 0.988

Question: And the normalized growth (S. cerevisiae deletion strains, locus YNL128W, strain TEP1, hits give low values)?
Answer: 1.01

Question: What about the normalized growth (S. cerevisiae deletion strains, locus YNL153C, strain GIM3, hits give low values) of the same compound?
Answer: 0.0686 (active)

Question: And the normalized growth (S. cerevisiae deletion strains, locus YNL183C, strain NPR1, hits give low values)?
Answer: 0.893

Question: And the normalized growth (S. cerevisiae deletion strains, locus YNL209W, strain ssb2, hits give low values)?
Answer: 1.01

Question: What about the normalized growth (S. cerevisiae deletion strains, locus YNL233W, strain BNI4, hits give low values) of the same compound?
Answer: 0.977

Question: And the normalized growth (S. cerevisiae deletion strains, locus YNL248C, strain rpa49, hits give low values)?
Answer: 0.999

Question: What about the normalized growth (S. cerevisiae deletion strains, locus YNL250W, strain rad50, hits give low values) of the same compound?
Answer: 1

Question: What about the normalized growth (S. cerevisiae deletion strains, locus YNL271C, strain bni1, hits give low values) of the same compound?
Answer: 1.01

Question: And the normalized growth (S. cerevisiae deletion strains, locus YNL298W, strain CLA4, hits give low values)?
Answer: 0.99

Question: What about the normalized growth (S. cerevisiae deletion strains, locus YNL307C, strain MCK1, hits give low values) of the same compound?
Answer: 0.993

Question: What about the normalized growth (S. cerevisiae deletion strains, locus YNL322C, strain KRE1 (second series), hits give low values) of the same compound?
Answer: 0.988

Question: And the normalized growth (S. cerevisiae deletion strains, locus YNL322C, strain KRE1, hits give low values)?
Answer: 1

Question: And the normalized growth (S. cerevisiae deletion strains, locus YNR049C, strain mso1, hits give low values)?
Answer: 0.997

Question: And the normalized growth (S. cerevisiae deletion strains, locus YNR052C, strain pop2, hits give low values)?
Answer: 1

Question: What about the normalized growth (S. cerevisiae deletion strains, locus YOL006C, strain TOP1, hits give low values) of the same compound?
Answer: 0.981

Question: What about the normalized growth (S. cerevisiae deletion strains, locus YOL012C, strain htz1) of the same compound?
Answer: 0.49

Question: What about the normalized growth (S. cerevisiae deletion strains, locus YOL147C, strain pex11, hits give low values) of the same compound?
Answer: 0.996

Question: What about the normalized growth (S. cerevisiae deletion strains, locus YOR001W, strain rrp6, hits give low values) of the same compound?
Answer: 0.985

Question: What about the normalized growth (S. cerevisiae deletion strains, locus YOR061W, strain CKA2, hits give low values) of the same compound?
Answer: 0.994

Question: And the normalized growth (S. cerevisiae deletion strains, locus YOR069W, strain VPS5, hits give low values)?
Answer: 1

Question: And the normalized growth (S. cerevisiae deletion strains, locus YOR070C, strain gyp1, hits give low values)?
Answer: 0.99

Question: What about the normalized growth (S. cerevisiae deletion strains, locus YOR080W, strain dia2, hits give low values) of the same compound?
Answer: 0.993

Question: What about the normalized growth (S. cerevisiae deletion strains, locus YOR083W, strain WHI5, hits give low values) of the same compound?
Answer: 0.976

Question: And the normalized growth (S. cerevisiae deletion strains, locus YOR106W, strain vam3, hits give low values)?
Answer: 0.972

Question: And the normalized growth (S. cerevisiae deletion strains, locus YOR136W, strain idh2, hits give low values)?
Answer: 0.993

Question: What about the normalized growth (S. cerevisiae deletion strains, locus YOR144C, strain elg1, hits give low values) of the same compound?
Answer: 1

Question: What about the normalized growth (S. cerevisiae deletion strains, locus YOR184W, strain ser1, hits give low values) of the same compound?
Answer: 0.984

Question: What about the normalized growth (S. cerevisiae deletion strains, locus YOR231W, strain MKK1, hits give low values) of the same compound?
Answer: 0.973

Question: And the normalized growth (S. cerevisiae deletion strains, locus YOR265W, strain rbl2, hits give low values)?
Answer: 0.982

Question: And the normalized growth (S. cerevisiae deletion strains, locus YOR270C, strain vph1, hits give low values)?
Answer: 0.991

Question: And the normalized growth (S. cerevisiae deletion strains, locus YOR290C, strain snf2, hits give low values)?
Answer: 0.993

Question: And the normalized growth (S. cerevisiae deletion strains, locus YOR316C, strain cot1, hits give low values)?
Answer: 0.998

Question: What about the normalized growth (S. cerevisiae deletion strains, locus YPL051W, strain arl3, hits give low values) of the same compound?
Answer: 0.996

Question: What about the normalized growth (S. cerevisiae deletion strains, locus YPL055C, strain LGE1, hits give low values) of the same compound?
Answer: 0.953

Question: What about the normalized growth (S. cerevisiae deletion strains, locus YPL078C, strain atp4, hits give low values) of the same compound?
Answer: 0.994

Question: What about the normalized growth (S. cerevisiae deletion strains, locus YPL106C, strain sse1, hits give low values) of the same compound?
Answer: 1.08

Question: What about the normalized growth (S. cerevisiae deletion strains, locus YPL240C, strain hsp82, hits give low values) of the same compound?
Answer: 1

Question: And the normalized growth (S. cerevisiae deletion strains, locus YPL241C, strain CIN2, hits give low values)?
Answer: 0.0715 (active)

Question: And the normalized growth (S. cerevisiae deletion strains, locus YPL256C, strain CLN2, hits give low values)?
Answer: 0.959

Question: And the normalized growth (S. cerevisiae deletion strains, locus YPR119W, strain clb2, hits give low values)?
Answer: 1

Question: What about the normalized growth (S. cerevisiae deletion strains, locus YPR141C, strain kar3, hits give low values) of the same compound?
Answer: 1.02

Question: What about the normalized growth (S. cerevisiae deletion strains, locus YPR163C, strain tif3, hits give low values) of the same compound?
Answer: 0.986

Question: What about the normalized growth (S. cerevisiae deletion strains, locus YPR167C, strain met16, hits give low values) of the same compound?
Answer: 1

Question: And the normalized growth (S. cerevisiae deletion strains, strain wtn01, hits give low values)?
Answer: 0.998

Question: And the normalized growth (S. cerevisiae strains, strain wild type, hits give low values)?
Answer: 0.997

Reference: PubChem BioAssay AID1159580 (chemical genetic matrix, 2015)
